# Results as given in PubChem BioAssay AID1445 (SRMLSC, 2008).
# Out of some 220,000 compounds screened, about 910 (0.41%) were called active. This excerpt belongs to a sample that is enriched for actives. Measured potencies and affinities stand elsewhere. A number with no mark means an inactive call.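 Rule for the calls: active = primary inhibition above the hit cutoff, then over 50% inhibition at one or more dose response concentrations (cut at about 23% in these data, passing the limit was not always enough); inconclusive = conflicting primary data, or primary hits not chosen for dose response; inactive = low primary inhibition, or under 50% at every dose.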
# Molecular target: Aminopeptidase N (Plasmodium falciparum (isolate 3D7)) (UniProt O96935)
# Assay: P. falciparum M1AAP inhibitors, biochemical, fluorogenic H-Leu-NHMec substrate, 1536-well (AID 1445);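 note: plate controls were DMSO full reaction for no effect and no enzyme background for full effect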
# Conditions: recombinant M1AAP, H-Leu-NHMec fluorogenic kinetic assay; at 30 µM, stronger effect = higher value unless noted
# Chain of Aminopeptidase N (Plasmodium falciparum (isolate 3D7)) (O96935 whole entry, looked up): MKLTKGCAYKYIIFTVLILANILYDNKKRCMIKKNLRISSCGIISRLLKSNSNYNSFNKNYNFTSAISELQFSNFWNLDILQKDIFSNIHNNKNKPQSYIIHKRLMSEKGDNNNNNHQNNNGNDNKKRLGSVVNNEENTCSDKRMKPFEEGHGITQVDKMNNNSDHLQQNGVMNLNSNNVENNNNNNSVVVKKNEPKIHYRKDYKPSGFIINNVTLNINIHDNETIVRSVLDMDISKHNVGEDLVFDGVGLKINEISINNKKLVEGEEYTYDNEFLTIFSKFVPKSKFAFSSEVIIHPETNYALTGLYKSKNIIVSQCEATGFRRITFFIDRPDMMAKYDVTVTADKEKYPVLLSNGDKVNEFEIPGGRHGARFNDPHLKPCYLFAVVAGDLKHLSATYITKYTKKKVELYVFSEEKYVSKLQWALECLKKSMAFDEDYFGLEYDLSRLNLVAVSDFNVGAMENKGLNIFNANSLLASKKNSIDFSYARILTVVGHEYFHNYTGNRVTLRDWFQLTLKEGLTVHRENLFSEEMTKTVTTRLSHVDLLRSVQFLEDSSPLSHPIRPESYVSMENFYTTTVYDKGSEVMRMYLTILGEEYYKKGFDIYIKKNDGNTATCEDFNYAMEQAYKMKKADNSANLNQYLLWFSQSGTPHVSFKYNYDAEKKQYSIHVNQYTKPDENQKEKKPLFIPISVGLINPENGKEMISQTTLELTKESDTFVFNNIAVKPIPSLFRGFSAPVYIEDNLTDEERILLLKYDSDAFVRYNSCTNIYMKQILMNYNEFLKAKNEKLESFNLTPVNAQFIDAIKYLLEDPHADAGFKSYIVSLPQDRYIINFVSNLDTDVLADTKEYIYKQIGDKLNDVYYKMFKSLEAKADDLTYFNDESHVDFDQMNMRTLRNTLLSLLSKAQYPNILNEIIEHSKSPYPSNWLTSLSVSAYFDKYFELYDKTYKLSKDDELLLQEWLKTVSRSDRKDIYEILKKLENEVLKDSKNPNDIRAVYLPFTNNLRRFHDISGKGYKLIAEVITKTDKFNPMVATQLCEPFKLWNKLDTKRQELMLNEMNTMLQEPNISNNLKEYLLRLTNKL
row,Structure (SMILES),inhibition
1,CC(C)N(C(=O)CSc1nnc(Cc2ccc3c(c2)OCO3)n1C)C(C)C,-1.85%
2,CC1CCCCN1C(=O)COc1ccc2ccc(=O)oc2c1 (centres undefined),-2.26%
3,Cc1sc2ncnc(SCc3ccc(C(=O)O)cc3)c2c1C,8.46%
4,Nc1c(N(CCO)C(=O)C2CCCCC2)c(=O)[nH]c(=O)n1Cc1ccccc1,3.34%
5,Cc1ccc(C)c(NC(=O)c2ccccc2NS(=O)(=O)c2cc([N+](=O)[O-])ccc2C)c1,8.58%
6,Cn1c(CNC(=O)c2ccccc2)nnc1SCC(=O)Nc1nccs1,0.84%
7,COc1ccc(OC)c(-n2c(SCC(=O)NCc3ccco3)nnc2-c2c[nH]c3ccccc23)c1,24.5% (active)
8,O=C(COc1cccnc1[N+](=O)[O-])Nc1ccccc1Sc1ccccc1,-2.34%
9,Cc1cc(NS(=O)(=O)c2ccc(Nc3nc(-c4sc(N)nc4C)cs3)cc2)no1,17.9%
10,CNC(=O)c1cc2c(ccc3ccccc32)o1,3.24%
11,CSc1nc(C)cc(C)c1C(N)=O,6.25%
12,Cc1nn2c(=O)c(NC(=O)c3ccc(F)cc3)cnc2s1,6.66%
13,Cc1ccc2c(c1)-c1c(cnn1CC(=O)N(Cc1ccco1)C1CCCCC1)CO2,4.81%
14,O=C(Cn1cnc([N+](=O)[O-])n1)N/N=C/c1ccccc1O,0.91%
15,CCCCn1c(NC(=O)c2ccc(Br)o2)c(S(=O)(=O)c2ccccc2)c2nc3ccccc3nc21,8.47%
16,CC(C)Oc1cccc(C(=O)C2CCCN(Cc3cnn(C(C)C)c3)C2)c1 (centres undefined),3.98%
17,CC(=O)Nc1sc(C)c(C)c1C(=O)Nc1ccc(C)cc1,10.1%
18,COc1ccc(S(=O)(=O)N2CCC(C(=O)NCc3ccccn3)CC2)cc1OC,2.6%
19,COc1ccc(C(=O)NNC(=O)CSc2nnc(-c3cccnc3)n2C)cc1,10.3%
20,CCOC(=O)Cn1c(=O)c2c(nc(N3CCOCC3)n2C)n(C)c1=O,0.98%
21,Oc1c(Cl)cc(Cl)cc1C=Nc1ccc(Br)cc1,12.1%
22,COC(=O)c1cc2oc(C)cc2n1CC(=O)N(C)c1ccccc1,24.4% (active)
23,O=C(O)c1ccccc1C(=O)NNc1cccc(Cl)n1,0.28%
24,Cc1ccc(N2CCN(C(=O)c3ccccc3NC(=O)c3ccccc3C(=O)O)CC2)cc1,6.79%

row,Structure (SMILES),inhibition
1,O=c1cnnc(N/N=C/c2ccc3c(c2)OCO3)[nH]1,4.09%
2,N/C(=N\OC(=O)CCn1cccc(C(F)(F)F)c1=O)c1ccc(Cl)cc1,-1.85%
3,CC1=NOC(=O)/C1=C/c1ccc(-c2ccc(Cl)cc2)o1,5.39%
4,CCN(C(=O)CSc1n[nH]c(-c2cccs2)n1)C1CCS(=O)(=O)C1 (centres undefined),-0.17%
5,O=C(NCc1ccccc1)c1cc(-c2cccs2)on1,-3.95%
6,O=C(CNC(=O)c1ccncc1)N/N=C/c1ccc(O)cc1O,3.55%
7,CC(CCC(=O)O)C1CC[C@@]2(C)C3C(=O)CC4C(C)(C)C(O)CC[C@]4(C)C3C(=O)C[C@]12C (some centres undefined),3%
8,Cc1cc(C)c2[nH]c(=O)c(=O)[nH]c2c1,4.16%
9,COCCNc1oc(-c2ccc(C)cc2)nc1C#N,19.1%
10,COc1cc(/C=C2\SC(=N)N(c3ccc4c(c3)OCO4)C2=O)cc(OC)c1O,5.15%
11,COc1cc(/C=C(\C#N)c2nc3ccc(C)cc3[nH]2)c([N+](=O)[O-])cc1OC,14.8%
12,Cc1c(Cc2ccccc2)c(=O)oc2c(O)c(O)ccc12,17.1%
13,CCOC(=O)COc1ccccc1/C=C\[N+](=O)[O-],11.9%
14,CCOc1ccc(OCC)c(NC(=O)CN2CCC(NC(=O)c3cccc(F)c3)CC2)c1,8.37%
15,O=C(O)c1cccc(S(=O)(=O)Nc2ccc(O)c(Sc3nc4ccccc4s3)c2)c1,22.2%
16,COc1ccc(-c2nnc(SCC(=O)Nc3cc(F)ccc3C)o2)cc1,-0.41%
17,O=C(N/N=C/c1ccc(-c2cccc([N+](=O)[O-])c2)o1)c1ccc([N+](=O)[O-])cc1,2.39%
18,O=C1NCC(COCc2ccco2)O1 (centres undefined),-4.49%
19,Cc1ccc(NC(=O)c2cc(-c3ccco3)on2)cc1C,3.16%
20,CC1=C(C(=O)N2CCN(c3cc(C)ccc3C)CC2)C2(CCC(C)CC2)OC1=O (centres undefined),0.75%
21,CCCCCOc1ccccc1C(=O)NCCC(=O)O,0.09%
22,NC(=O)CSc1nc2scc(-c3ccco3)c2c(=O)n1-c1ccccc1,18%
23,CC(=O)Nc1ccc(-c2ccccc2)s1,25.4% (active)
24,O=C(O)c1cccc(S(=O)(=O)Nc2ccc3oc(=O)sc3c2)c1,89.5%

row,Structure (SMILES),inhibition
1,O=C(NC(=S)Nc1ccccc1C(F)(F)F)c1ccccc1F,-0.76%
2,Cc1ccc2nc(-c3ccc(NC(=O)COCC(=O)O)cc3)sc2c1,14.2%
3,Cc1ccc(C)c(NC(=O)c2ccc3c(c2)N(Cc2ccc(F)cc2)C(=O)CS3=O)c1 (centres undefined),-7.55%
4,C=CCn1c(SCc2nc3ccccc3c(=O)[nH]2)nc2scc(C3CC3)c2c1=O,1.15%
5,COc1cc(OC)c(-c2c3cc(O)c(=O)cc-3oc3cc(O)c(O)cc23)cc1OC,22.9%
6,O=C(Oc1c(Cl)cc(Cl)c2ccccc12)N1CCCC1,13.6%
7,CCOC(=O)c1c(NC(=O)CSc2nnc(C)c(=O)[nH]2)sc(C)c1C,6.77%
8,CCOC(=O)CC(NC(C)=O)c1ccc([N+](=O)[O-])cc1 (centres undefined),2.95%
9,O=C(O)c1ccc(COc2ccccc2/C=C2\NC(=O)N(Cc3ccccc3)C2=O)cc1,-0.49%
10,O=C(NCCc1ccccc1)C1CCCN(C(=O)NC2CCCCC2)C1 (centres undefined),28.2% (active)
11,COCCCNC(=O)c1ccccc1Sc1ccc(NC(C)=O)nc1,2.96%
12,CCS(=O)(=O)N1CCC(C(=O)NCc2ccc(F)cc2)CC1,5.77%
13,Cc1cc(C)c(C#N)c(SCC(=O)c2cccs2)n1,2.39%
14,Cc1ccc(OCC(=O)Nc2ccc(N3CCN(C(=O)c4ccc(C)cc4)CC3)cc2)cc1,-2.61%
15,CC(=O)c1cccc(NC(=O)c2cc(-n3cnnc3)ccc2Cl)c1,6.6%
16,C=CCC(=O)N1CCCC(CCC(=O)NCc2ccccc2F)C1 (centres undefined),9.17%
17,O=C(N/N=C/c1ccc(-c2cccc([N+](=O)[O-])c2)o1)c1ccccc1O,-18.1%
18,O=S(=O)(c1ccc(Cl)cc1)N(CCCN1CCOCC1)Cc1cccs1,2.6%
19,O=c1[nH]c2cc3c(cc2cc1CN(Cc1cccnc1)Cc1nnnn1Cc1ccco1)OCCO3,26.5% (active)
20,Cc1cccc(/C=N/NC(=O)c2cc(-c3cccnc3)nc3ccccc23)c1,5.37%
21,Cc1cc(C)nc(SCC(=O)Nc2ccc(S(=O)(=O)Nc3ncccn3)cc2)n1,3.26%
22,COc1ccc(/C(N)=N/OC(=O)c2ccc3c(c2)OCO3)cc1OC,1.74%
23,COc1ccc2nc(SCC(=O)N3CCCCC3)c(C#N)cc2c1,19.1%
24,Cc1ccc(N2C(=S)NC3c4ccccc4OC2(C)C3C(=O)N(C)C)cc1 (centres undefined),2.84%

row,Structure (SMILES),inhibition
1,O=C(CSc1nnc(CCc2nc3ccccc3[nH]2)n1-c1ccccc1)NCc1ccccc1,-1.21%
2,Cc1[nH]n(-c2ccccc2)c(=O)c1-c1ccc(Cl)cc1,17.9%
3,COc1ccc(C(=O)NCCCN2CCOCC2)cc1S(=O)(=O)N1CCCc2ccccc21,-1.32%
4,COc1cc(/C=N/n2cnnc2)ccc1OS(=O)(=O)c1ccccc1[N+](=O)[O-],-1.85%
5,N#Cc1nc(COc2ccc(-c3ccccc3)cc2)oc1NCCCN1CCOCC1,-3.18%
6,COc1cccc(-n2c(SCC(=O)NCc3ccco3)nnc2-c2c[nH]c3ccccc23)c1,16.4%
7,O=C(Cn1cc(C(F)(F)F)cc(Cl)c1=O)Nc1cc(S(=O)(=O)N2CCOCC2)ccc1Cl,7.22%
8,N#C/C(=C\c1cn[nH]c1-c1ccccc1)C(=O)NC1CCCCCC1,9.74%
9,O=C(NN1C(=O)c2ccccc2NC1c1ccccn1)c1ccc([N+](=O)[O-])cc1 (centres undefined),2.53%
10,NS(=O)(=O)c1ccc(CCNC(=O)CN2CCCCC2)cc1,-1.82%
11,CCNc1c([N+](=O)[O-])c(=O)oc2ccccc12,7.91%
12,CCc1nnc(SCC(=O)N2CCCc3ccccc32)nc1CC,0.48%
13,Cc1ccc(-c2cc(C(=O)O)c3ccccc3n2)c(C)c1,3.63%
14,Cc1coc2cc3oc(=O)c(Cc4ccccc4)c(C)c3cc12,16.1%
15,CCOc1ccccc1C(=O)Nc1nnc(SCC(=O)N2CCOCC2)s1,2.46%
16,COc1ccc(Cl)cc1C(=O)NNC(=O)c1nc2nc(C)cc(C)n2n1,0.99%
17,Cc1cc(C)n(-c2nc3ccccc3nc2N2CCCCCC2)n1,5.75%
18,O=C(Cc1cccs1)Nc1nnc(-c2ccc(F)cc2)s1,-2.11%
19,O=[N+]([O-])c1ccc(O)c(NC(=S)Nc2ccccc2)c1,-0.91%
20,CCN1C(=O)/C(=C2\SC(=S)N(CCCOC)C2=O)c2ccccc21,0.63%
21,O=C(NNc1c(Cl)cc(Cl)cc1Cl)c1cccc([N+](=O)[O-])c1,0.41%
22,O=C(Cn1nnc2ccccc2c1=O)NCC1CCC(C(=O)O)CC1 (centres undefined),0.69%
